{"source": "the antibiotic and cytotoxicity screens of Wong et al. (2023)", "note": "Out of some 39,000 compounds screened, about 3,300 (8.5%) were called active. Shown is part of a subset that was picked to be rich in actives.", "data": [{"tested_on": "HepG2", "assay": "cytotoxicity call (relative viability < 0.9)", "conditions": "10 µM", "values": [{"smiles": "CCS(=O)(=O)N1C[C@]2(CN(C2)C(=O)c2ccc3c(c2)OCO3)c2c(n(c3cc(ccc23)OC)C)[C@H]1CO", "cytotoxicity call": "inactive"}, {"smiles": "COc1ccc(S(=O)(=O)Nc2ccc3c(c2)CC(=O)N([C@H](C)CO)C[C@@H](C)[C@@H](CN(C)Cc2ccc(Oc4ccccc4)cc2)O3)cc1", "cytotoxicity call": "active"}, {"smiles": "C[C@@H]1CCCCO[C@H](CN(C)Cc2ccc(C(=O)Nc3ccccc3N)cc2)[C@@H](C)CN([C@@H](C)CO)C(=O)c2cc(N(C)C)ccc2O1", "cytotoxicity call": "inactive"}, {"smiles": "C[C@H]1CN([C@@H](C)CO)C(=O)Cc2cc(NC(=O)Cn3cnnn3)ccc2O[C@H]1CN(C)Cc1ccc(-c2ccccc2)cc1", "cytotoxicity call": "inactive"}, {"smiles": "C[C@H]1CN([C@@H](C)CO)C(=O)c2ccccc2-c2ccccc2CO[C@H]1CN(C)C(=O)Nc1ccc(-c2ccccc2)cc1", "cytotoxicity call": "inactive"}, {"smiles": "Cc1noc(C)c1S(=O)(=O)N(C)C[C@H]1Oc2ccc(NC(=O)C3CC3)cc2CC(=O)N([C@@H](C)CO)C[C@@H]1C", "cytotoxicity call": "inactive"}, {"smiles": "COc1cccc(NC(=O)N(C)C[C@@H]2Oc3cc(Br)ccc3S(=O)(=O)N([C@@H](C)CO)C[C@H]2C)c1", "cytotoxicity call": "inactive"}, {"smiles": "CC(=O)N1CCN(c2ccc(OCC3COC(Cn4ccnc4)(c4ccc(Cl)cc4Cl)O3)cc2)CC1", "note": "(configuration not stated)", "cytotoxicity call": "inactive"}, {"smiles": "c1ccc2c(c1)Cn1nnnc1-2", "cytotoxicity call": "inactive"}, {"smiles": "C[C@@H]1CCCCO[C@H](CN(C)C(=O)Nc2ccccc2)[C@@H](C)CN([C@@H](C)CO)C(=O)c2cc(NS(=O)(=O)c3cccs3)ccc2O1", "cytotoxicity call": "active"}, {"smiles": "CN1CCC[C@@H](CC2c3ccccc3Sc3ccccc32)C1", "cytotoxicity call": "active"}, {"smiles": "C[C@@H]1CN([C@@H](C)CO)C(=O)c2cc(NC(=O)CCN3CCOCC3)ccc2O[C@H]1CN(C)C(=O)Nc1ccc2c(c1)OCO2", "cytotoxicity call": "inactive"}, {"smiles": "C[C@H]1CN([C@@H](C)CO)S(=O)(=O)c2ccc(C#CC3CC3)cc2O[C@H]1CN(C)Cc1ccccc1F", "cytotoxicity call": "inactive"}, {"smiles": "O=C(C[C@H]1CC[C@@H]2[C@H](COC[C@H](O)CN2S(=O)(=O)c2ccc(Cl)cc2)O1)N[C@@H]1CCN(Cc2ccccc2)C1", "cytotoxicity call": "inactive"}, {"smiles": "O=C(N[C@@H]1CC=CC[C@H](CC(=O)N(CCO)Cc2ccccc2)C(=O)NCC(c2ccccc2)OC1=O)OCC1c2ccccc2-c2ccccc21", "note": "(some centres not stated)", "cytotoxicity call": "inactive"}, {"smiles": "C[C@@H]1CCCCO[C@@H](CN(C)Cc2ccc3c(c2)OCO3)[C@@H](C)CN([C@H](C)CO)C(=O)c2cc(NC(=O)Nc3ccc(F)cc3)ccc2O1", "cytotoxicity call": "inactive"}, {"smiles": "CCN(CC)CCOC(=O)C1(C2CCCCC2)CCCCC1.Cl", "cytotoxicity call": "inactive"}, {"smiles": "COc1cc2c(cc1OC)CN(C(=O)[C@H]1[C@@H]3C(=O)O[C@@H](c4ccccc4)[C@@H](c4ccccc4)N3[C@@H](c3ccccc3OCCO)[C@]13C(=O)Nc1ccc(C#CC4=CCCCC4)cc13)CC2", "cytotoxicity call": "inactive"}, {"smiles": "C[C@H](CO)N1C[C@H](C)[C@@H](CN(C)Cc2ccc(Cl)c(Cl)c2)OCCCC[C@H](C)Oc2ccc(NC(=O)Nc3ccc(C(F)(F)F)cc3)cc2C1=O", "cytotoxicity call": "active"}, {"smiles": "C[C@H](CO)N1C[C@H](C)[C@@H](CN(C)Cc2ccc(Cl)c(Cl)c2)Oc2ccc(NS(=O)(=O)c3ccc(F)cc3)cc2CC1=O", "cytotoxicity call": "inactive"}, {"smiles": "C[C@@H]1CN([C@@H](C)CO)C(=O)c2cc(NC(=O)C3CC3)ccc2O[C@@H]1CN(C)Cc1ccc(C(=O)O)cc1", "cytotoxicity call": "inactive"}, {"smiles": "C[C@@H]1CN([C@H](C)CO)S(=O)(=O)c2ccc(C#Cc3ccccc3)cc2O[C@@H]1CN(C)C(=O)CN(C)C", "cytotoxicity call": "active"}, {"smiles": "O=C1CC[C@@H](C(=O)N2CSC[C@H]2C(=O)O)N1", "cytotoxicity call": "inactive"}, {"smiles": "O=C(C[C@@H]1CC[C@@H]2[C@H](COC[C@@H](O)CN2S(=O)(=O)c2cccc(Cl)c2)O1)NC1Cc2ccccc2C1", "cytotoxicity call": "inactive"}, {"smiles": "C[C@H](CO)N1C[C@H](C)[C@H](CN(C)CC2CC2)Oc2cc(C#Cc3cccc(F)c3)ccc2S1(=O)=O", "cytotoxicity call": "inactive"}, {"smiles": "C[C@@H]1CN([C@H](C)CO)C(=O)c2cc(NS(=O)(=O)c3ccc(Cl)cc3)ccc2O[C@@H](C)CCCCO[C@H]1CN(C)Cc1ccc(Cl)c(Cl)c1", "cytotoxicity call": "active"}, {"smiles": "CC(C)NC(=O)N(C)C[C@H]1Oc2ccc(NC(=O)Cc3ccccc3)cc2CC(=O)N([C@@H](C)CO)C[C@@H]1C", "cytotoxicity call": "inactive"}, {"smiles": "C[C@@H]1CCCCO[C@H](CN(C)C(=O)Nc2cccc3ccccc23)[C@H](C)CN([C@H](C)CO)C(=O)c2cc(NS(=O)(=O)c3ccc(F)cc3)ccc2O1", "cytotoxicity call": "active"}, {"smiles": "CS(=O)(=O)N1C[C@H]2CN(C(=O)c3cnccn3)C[C@@H]2C1", "cytotoxicity call": "inactive"}, {"smiles": "COc1ccc(NC(=O)Nc2ccc3c(c2)C(=O)N([C@H](C)CO)C[C@@H](C)[C@H](CN(C)C(=O)Nc2ccccc2)OCCCC[C@@H](C)O3)cc1", "cytotoxicity call": "inactive"}, {"smiles": "C[C@H]1CN([C@@H](C)CO)C(=O)c2cccc(NC(=O)c3ccncc3)c2O[C@H]1CN(C)Cc1ccc(-c2ccccc2)cc1", "cytotoxicity call": "inactive"}, {"smiles": "Nc1ccc(-c2ccco2)cc1", "cytotoxicity call": "inactive"}, {"smiles": "COc1ccccc1[C@@H](NC(=O)C1CCN(Cc2ccc(Oc3ccccc3)cc2)CC1)c1ccccn1", "cytotoxicity call": "inactive"}, {"smiles": "CC(C)NC(=O)N(C)C[C@@H]1Oc2ccc(NC(=O)CCC(F)(F)F)cc2C(=O)N([C@H](C)CO)C[C@H]1C", "cytotoxicity call": "inactive"}, {"smiles": "C[C@@H]1CCCCO[C@H](CN(C)C(=O)Nc2cccc3ccccc23)[C@H](C)CN([C@@H](C)CO)C(=O)c2cc(NS(=O)(=O)c3ccc(F)cc3)ccc2O1", "cytotoxicity call": "active"}, {"smiles": "C[C@H]1CN([C@@H](C)CO)C(=O)c2cc(NC(=O)Nc3ccc(C(F)(F)F)cc3)ccc2O[C@H]1CN(C)S(=O)(=O)c1ccc(Cl)cc1", "cytotoxicity call": "inactive"}, {"smiles": "[O-][NH2+]N(CCO)CCO", "cytotoxicity call": "inactive"}, {"smiles": "CC(C)NC(=O)Nc1cccc2c1O[C@H](CN(C)Cc1ccc(-c3ccccc3)cc1)[C@@H](C)CN([C@@H](C)CO)C2=O", "cytotoxicity call": "active"}, {"smiles": "C=CCC[C@@H](Cc1ccc(F)cc1)C(=O)OC[C@@H](NC(=O)[C@@H](CC=C)CC(=O)N[C@@H](CO)Cc1ccccc1)C(C)(C)C", "cytotoxicity call": "inactive"}, {"smiles": "C[C@H]1CN([C@@H](C)CO)C(=O)Cc2cc(NS(=O)(=O)c3ccc(F)cc3)ccc2O[C@H]1CN(C)Cc1ccc(Cl)c(Cl)c1", "cytotoxicity call": "active"}, {"smiles": "COc1ccc2nc3cc(Cl)ccc3c(Nc3cc(CN4CCCC4)c(O)c(CN4CCCC4)c3)c2n1.O=P(O)(O)O.O=P(O)(O)O.O=P(O)(O)O.O=P(O)(O)O", "cytotoxicity call": "active"}, {"smiles": "C[C@H]1CN([C@@H](C)CO)C(=O)c2cccc(NS(=O)(=O)c3ccccc3)c2O[C@@H]1CN(C)Cc1ccc(Cl)c(Cl)c1", "cytotoxicity call": "inactive"}, {"smiles": "C[C@@H]1CCCCO[C@H](CN(C)CC2CC2)[C@H](C)CN([C@@H](C)CO)C(=O)c2cc(NC(=O)Nc3ccc(C(F)(F)F)cc3)ccc2O1", "cytotoxicity call": "active"}, {"smiles": "COc1ccc(S(=O)(=O)N(C)C[C@H]2Oc3c(NS(=O)(=O)c4ccc(C)cc4)cccc3C(=O)N([C@H](C)CO)C[C@H]2C)cc1", "cytotoxicity call": "inactive"}, {"smiles": "COc1ccc(CN(C)C[C@@H]2OCCCC[C@H](C)Oc3ccc(NC(=O)Nc4ccc(F)cc4)cc3C(=O)N([C@H](C)CO)C[C@@H]2C)cc1", "cytotoxicity call": "active"}, {"smiles": "C[C@@H]1CN([C@H](C)CO)C(=O)Cc2cc(NC(=O)c3ccncc3)ccc2O[C@H]1CN(C)Cc1ccc(-c2ccccc2)cc1", "cytotoxicity call": "inactive"}, {"smiles": "COc1ccc(S(=O)(=O)Nc2ccc3c(c2)C(=O)N([C@@H](C)CO)C[C@H](C)[C@@H](CN(C)Cc2ccc(C(F)(F)F)cc2)OCCCC[C@H](C)O3)cc1", "cytotoxicity call": "inactive"}, {"smiles": "Cc1ccnc(NC(=O)Cn2cnc3c2c(=O)n(C)c(=O)n3C)n1", "cytotoxicity call": "inactive"}, {"smiles": "O=C(C[C@@H]1C=C[C@H](NS(=O)(=O)c2ccc(F)cc2)[C@@H](CO)O1)N1CCC(Cc2ccccc2)CC1", "cytotoxicity call": "inactive"}, {"smiles": "CNC(=O)C[C@H]1CC[C@@H]2[C@H](COC[C@H](O)CN2C(=O)Nc2ccc3c(c2)OCO3)O1", "cytotoxicity call": "inactive"}, {"smiles": "CC(C)NC(=O)N(C)C[C@H]1OCCCC[C@H](C)Oc2ccc(NS(C)(=O)=O)cc2C(=O)N([C@H](C)CO)C[C@@H]1C", "cytotoxicity call": "inactive"}, {"smiles": "C[C@H]1CN([C@@H](C)CO)C(=O)c2cccc(NC(=O)c3ccncc3)c2O[C@H]1CN(C)S(=O)(=O)c1cccs1", "cytotoxicity call": "inactive"}, {"smiles": "COc1ccc(NC(=O)N(C)C[C@H]2Oc3c(NC(=O)c4ccc(-c5nccs5)cc4)cccc3C(=O)N([C@H](C)CO)C[C@H]2C)cc1", "cytotoxicity call": "inactive"}, {"smiles": "CC(CCC(=O)NCC(=O)O)C1CCC2C3C(O)CC4CC(O)CCC4(C)C3CC(O)C12C", "note": "(configuration not stated)", "cytotoxicity call": "inactive"}, {"smiles": "Cc1noc(C)c1NC(=O)N(C)C[C@@H]1Oc2c(NC(=O)NC(C)C)cccc2C(=O)N([C@@H](C)CO)C[C@@H]1C", "cytotoxicity call": "inactive"}, {"smiles": "C[C@@H]1CN([C@H](C)CO)C(=O)c2cc(NS(=O)(=O)c3ccc(F)cc3)ccc2O[C@@H]1CN(C)S(=O)(=O)c1cccs1", "cytotoxicity call": "inactive"}, {"smiles": "C[C@H](CO)N1C[C@H](C)[C@@H](CN(C)S(C)(=O)=O)Oc2ccc(NC(=O)C3CCCCC3)cc2CC1=O", "cytotoxicity call": "inactive"}, {"smiles": "C[C@@H]1CN([C@@H](C)CO)C(=O)Cc2cc(NS(=O)(=O)c3ccccc3)ccc2O[C@H]1CN(C)S(=O)(=O)c1cn(C)cn1", "cytotoxicity call": "inactive"}, {"smiles": "C=CCC[C@@H](Cc1ccc(F)cc1)C(=O)OC[C@@H](Cc1c[nH]c2ccccc12)NC(=O)[C@@H](CC=C)CC(=O)N(CCO)Cc1ccccc1", "cytotoxicity call": "active"}, {"smiles": "COc1ccc(NC(=O)Nc2ccc3c(c2)C(=O)N([C@H](C)CO)C[C@H](C)[C@H](CN(C)S(=O)(=O)c2ccc(Cl)cc2)OCCCC[C@H](C)O3)cc1", "cytotoxicity call": "inactive"}, {"smiles": "C[C@@H]1CN([C@H](C)CO)C(=O)c2cc(NS(=O)(=O)c3cn(C)cn3)ccc2O[C@@H](C)CCCCO[C@@H]1CN(C)C(=O)CCCN(C)C", "cytotoxicity call": "inactive"}, {"smiles": "CCN(CC)CCNc1nc(=O)[nH]nc1C", "cytotoxicity call": "inactive"}]}]}
